# High-throughput results as filed in PubChem BioAssay.
# Hits are enriched below; roughly 4.2% of the tested compounds scored in any of these assays.
# S1P4 agonist: human S1P4 receptor agonism; O95977; S1P4-expressing cell line, agonist reporter assay; activation, % at 4.98 µM; 220,000 compounds, 0.35% hits; in the data active = activation above about 11%;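 also: 0% = DMSO vehicle and 100% = reference agonist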
# CHOP inhibitor: CHOP inhibition in unfolded protein response | AID 2732 | 220,000 compounds, 3.8% hits | CHO-K1 CHOP-promoter luciferase, tunicamycin-induced, 15-18 h | inhibition, % at 10 µM;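 active = compounds that reduced the stress-induced luciferase reporter signal by more than about 70% of percent inhibition, limit read from the data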;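 also: 0% = tunicamycin plus vehicle and 100% = wells without tunicamycin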
# Hsp70 activator: switches on Hsp70 transcription; HeLa Hsp70 promoter luciferase reporter, luminescence; scaled: vehicle 0, proteasome-inhibitor control 100%; activation, % at 10 µM; 200,000 compounds, 0.04% hits; AID 1203;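 active = activation above the mean across all tested compounds plus 3 SD, cutoff set per campaign, cut at about 5.5% in these data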;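 also: 100% = MG132 at 30 µM as the positive control and 0% = DMSO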
# S1P4 antag: antagonists of human S1P4 receptor; O95977; S1P4-expressing cells, antagonist mode, reporter read-out; inhibition, % at 4.98 µM; 220,000 compounds, 0.26% hits; AID 1510; in the data active = inhibition above about 29%;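 also: 0% = wells stimulated with agonist and 100% = vehicle wells without agonist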
# S1P4 ag conf: human S1P4 agonism, confirmation; shares compounds with S1P4 agonist; 740 compounds, 7% hits; S1P4 agonist cell-based reporter assay; activation, % at 4.98 µM; AID 1523; in the data active = activation above about 12%;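 also: 0% = vehicle and 100% = full reference agonist response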
# S1P1 ag: human S1P1 agonism as S1P4 agonist counter-screen. S1P1 agonist cell-based assay, activation. shares compounds with S1P4 agonist. 740 compounds, 4% hits. activation, % at 4.98 µM; in the data active = activation above about 21%;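 also: 0% = vehicle wells and 100% = reference agonist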
# Target sequence (P21453 whole entry, looked up): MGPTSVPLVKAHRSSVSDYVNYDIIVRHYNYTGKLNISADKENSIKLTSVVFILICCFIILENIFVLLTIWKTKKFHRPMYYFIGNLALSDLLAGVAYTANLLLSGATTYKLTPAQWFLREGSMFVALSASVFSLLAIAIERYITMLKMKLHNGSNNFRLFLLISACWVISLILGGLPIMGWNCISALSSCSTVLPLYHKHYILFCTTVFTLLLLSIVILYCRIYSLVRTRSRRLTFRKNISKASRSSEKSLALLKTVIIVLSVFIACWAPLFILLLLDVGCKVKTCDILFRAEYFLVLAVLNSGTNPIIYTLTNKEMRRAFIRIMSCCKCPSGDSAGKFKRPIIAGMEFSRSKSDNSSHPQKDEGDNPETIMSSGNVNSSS
# * hit, by the source's call; . = no result given.
SMILES,S1P4 agonist,CHOP inhibitor,Hsp70 activator,S1P4 antag,S1P4 ag conf,S1P1 ag
c1ccc(N2N=C(c3cccs3)CC2c2ccco2)cc1 (stereo unspecified),9,61,0,-1,.,.
O=[N+]([O-])c1ccc(C2=Nc3cc(Cl)ccc3OC2)cc1,-1,-28,0,-11,.,.
O=C(N/N=C/c1c(O)n(-c2ccc(Cl)cn2)c(=O)c2ccccc12)C1CC1,3,25,0,-10,.,.
Nc1ccc(C23CC4CC(CC(O)(C4)C2)C3)cc1,-2,12,0,-20,.,.
Cn1c(SCC(=O)c2ccccc2)nnc1C1COc2ccccc2O1 (stereo unspecified),1,0,.,-6,.,.
CCOC(=O)c1c(C)c(C(=O)NC(C)COC)c(C)n1CC (stereo unspecified),2,22,0,-8,.,.
S=C(c1cn(CCOc2cccc3ccccc23)c2ccccc12)N1CCCC1,29*,37,0,-6,-2,-1
CCC(C)NCCCOc1ccc([N+](=O)[O-])cc1 (stereo unspecified),58*,-10,0,8,-2,-8
Cc1ccc(NC(=O)COC(=O)CN2C(=O)COc3ccccc32)cc1,29*,20,0,-15,-2,3
COc1ccc(NC(=O)Cn2cccc2)c(OC)c1,35*,-10,0,-10,-2,0
COc1ccc(CC(=O)NNS(=O)(=O)c2ccccc2)cc1OC,12*,34,0,-13,-3,-2
Cc1cccc2sc(NC(=O)CCNS(=O)(=O)c3cccs3)nc12,0,51,0,-32,.,.
Cc1c(/C=C/C(=O)c2ccccc2)cnn1C,0,-50,0,-9,.,.
CC1OC23CCCCC2C(C#N)(C(=N)O3)C1(C#N)C#N (stereo unspecified),12*,12,0,11,-1,-1
O=C(CSc1nc2ccccc2c(=O)n1-c1ccc(F)c(Cl)c1)Nc1cccc(S(=O)(=O)N2CCOCC2)c1,30*,19,0,18,-1,2
CCOC(=O)n1ccc(C(=O)Nc2ccccc2F)n1,16*,-49,0,3,0,-9
Cc1ccccc1CC1(CO)CCCN(C(=O)c2cc(Cl)ccc2F)C1 (stereo unspecified),26*,-8,0,4,-2,3
COc1ccc(C2CC(c3ccccc3)=NN2c2ccccc2)c(C(=O)O)c1OC (stereo unspecified),-1,18,0,-2,.,.
FC(F)(F)c1cc(-c2ccco2)nc(NCc2cccnc2)n1,6,21,0,5,.,.
COc1ccc(N(C)S(=O)(=O)c2cccc3cccnc23)c(OC)c1,0,-5,0,-8,.,.
COc1ccc(OCC(=O)Nc2ccccc2-c2ccccc2)cc1,-1,27,0,-1,.,.
COC(=O)[C@@]1(Cc2ccc(F)cc2)[C@H]2c3cc(C(=O)N(C)C)n(CCc4ccc(OC)c(Br)c4)c3C[C@H]2CN1C(=O)c1ccccc1,0,49,0,-14,.,.
CCOC(=O)CNC(=O)CSc1nnc(-c2ccccc2)c(-c2ccccc2)n1,0,-44,0,1,.,.
COc1ccc(-c2cc(C(=O)N3CC4(C)CC3CC(C)(C)C4)no2)cc1 (stereo unspecified),1,-7,0,1,.,.
CCOC(=O)C(C)c1n[nH]c(=O)c2ccccc12 (stereo unspecified),0,12,0,-7,.,.
SMILES,S1P4 agonist,CHOP inhibitor,Hsp70 activator,S1P4 antag,S1P4 ag conf,S1P1 ag
O=C(COC(=O)c1cc[n+]([O-])cc1)Nc1ccc(Cl)cc1[N+](=O)[O-],0,3,0,12,.,.
O=C(COc1ccc(Cl)cc1)Nc1ccc(C(=O)NCc2cccnc2)cc1,-2,-4,0,-11,.,.
Cc1cc2c(NS(=O)(=O)c3ccc(F)cc3)cccc2nn1,116*,7,.,-6,-1,2
COc1cccc(-c2nc(N3CCC(C)CC3)c3ccccc3n2)c1O,1,59,0,-4,.,.
COc1ccc(-n2c(=O)/c(=C\c3cccs3)s/c2=C(/C#N)C(=O)NCCN2CCOCC2)cc1,0,7,0,-5,.,.
C=CCN1C(=O)/C(=c2\sc3nc(=O)c(Cc4ccccc4)nn3c2=O)c2ccccc21,27*,21,.,-7,-1,1
CCOC(=O)c1sc(NC(=O)CN2C(=O)NC3(CCCCCCC3)C2=O)c(C(=O)OCC)c1C,0,14,.,-6,.,.
O=C(Nc1ccc(Cl)cn1)c1ccc([N+](=O)[O-])o1,49*,-19,0,25,-4,-17
CCc1nc(SCC#N)c(C#N)cc1C,23*,21,0,-10,1,4
Cc1cccc(NC(=S)N2CCN(S(=O)(=O)c3cccc(F)c3)CC2)c1,20*,4,0,4,-2,8
COc1ccc(-c2cc(C(=O)N/N=C/c3ccc(OC)c(COCC(F)(F)C(F)F)c3)c3ccccc3n2)c(OC)c1,72*,24,0,-9,-2,-7
